Source: ChEMBL document CHEMBL3988442, “University of Dundee, Small-Polar-MMV Screening Library” (2021)
The campaign covered roughly 48,000 compounds. About 13,000 (27%) showed an effect of 50% or more. The list shows a part of the results.

Tested on: Wolbachia pipientis
Experiment: Anti-Wolbachia Cell-Based Screen
Assay type: functional
Parameters: scale not given: in the data most compounds retested in dose-response had high values
Conditions: 5 µM

In order of falling “Percent Effect” value:
1. CC(C)NC(=O)c1noc2c1CN(Cc1cnn(C)c1)CC2  212.5%
2. COCCNC(=O)Cn1c(-c2cccc(F)c2)nc(C)c(CCO)c1=O  196.7%
3. COCCNC(=O)Cn1c(-c2cccc(Cl)c2)nc(C)c(CCO)c1=O  141.8%
4. O=C(N[C@@H]1CC[C@@H](N2CCCC2)[C@@H]1O)c1cc2ccccc2[nH]1  132.3%
5. Cc1noc(C(C)N2CCN(CCN3CCCC3=O)CC2)n1 (stereo not drawn)  121%
6. CCOc1ccc(CCCC(=O)N2CC[C@H](NC(C)=O)C2)cc1C  116.5%
7. CC(C)CC(=O)N1CCCC2(CC(C(=O)Nc3ccccc3)=NO2)C1 (stereo not drawn)  115.3%
8. Cc1ccc(C(=O)N2CCc3ncnc(-c4cnn(C)c4)c3CC2)cn1.O=C(O)C(F)(F)F  114%
9. CCc1noc(C(C)N2CCN(CCN3CCCC3=O)CC2)n1 (stereo not drawn)  113.9%
10. CC(C)NC(=O)N1CCCC2(CC(C(=O)Nc3ccccc3)=NO2)C1 (stereo not drawn)  111.3%
11. O=C(c1coc(COc2ccccc2F)n1)N1CCC[C@H]1CO  111.3%
12. CSc1nsc(NC(=O)N2CCc3ccccc3C2)n1  111%
13. Cc1ccc(O)c(C(=O)N2CCOCC2c2c(C)nn(C)c2C)c1 (stereo not drawn)  110.1%
14. COCCC1CCCCN1C(=O)c1coc(COc2ccccc2F)n1 (stereo not drawn)  108.5%
15. Cc1nsc(NC(=O)N2CCc3sccc3C2)n1  105.8%
16. O=C(c1coc(COc2ccccc2F)n1)N1CCCO1  104.9%
17. Cn1cc(CN2CCc3onc(C(=O)Nc4cccnc4)c3C2)cn1  104.3%
18. Cc1oncc1C(=O)N1CCc2ncnc(-c3cnn(C)c3)c2CC1.O=C(O)C(F)(F)F  102.6%
19. O=C(N[C@@H]1CC[C@@H](N2CCCC2)[C@@H]1O)c1cc2cccc(F)c2[nH]1  98.49%
20. CC(C)(C)CC(=O)N1CCCC2(CC(C(=O)Nc3ccccc3)=NO2)C1 (stereo not drawn)  98.19%
21. Cc1nn(C)c(C)c1C1COCCN1C(=O)c1cc(F)ccc1F (stereo not drawn)  96.87%
22. CCOc1ccc(CCCC(=O)N2CCC(c3nnn[nH]3)CC2)cc1C  92.44%
23. CCOc1ccc(CCCC(=O)N2CCC(C(=O)NC)C2)cc1C (stereo not drawn)  83.39%
24. Cc1c(C(=O)N[C@@H]2CC[C@@H](N3CCCC3)[C@@H]2O)[nH]c2ccc(F)cc12  79.42%
25. O=C(Nc1ccc(N2CCCC2)nc1)N1CCc2ccccc2C1  28.26%
26. CS(=O)(=O)NC1CCN(C(=O)c2[nH]c3ccc(Cl)cc3c2Cl)CC1  24.08%
27. Cc1c(C(=O)N2CCN(C)[C@@H]3CS(=O)(=O)C[C@@H]32)[nH]c2ccc(F)cc12  22.59%
28. CC(c1ccco1)n1cc(-c2cc(CN3CCCC3)cs2)nn1 (stereo not drawn)  21.85%
29. O=C(NC1CCCCNC1=O)c1cc2ccccc2[nH]c1=O (stereo not drawn)  20.65%
30. CSCCC(C)NC(=O)N1CCSC(C)(C)C1 (stereo not drawn)  17.63%
31. CCOc1ccc(C2CC(=O)Nc3c2c(=O)nc2sccn32)cc1 (stereo not drawn)  17.16%
32. Cc1nsc(N2CCc3sccc3C2)n1  15.05%
33. Cc1nsc(C(=O)N2CCc3ccccc3C2)n1  14.75%
34. CCOc1cc(NC(=O)N2CCC(c3nnc[nH]3)CC2)ccc1C  11.09%
35. Cc1ncccc1NC(=O)C1=NOC2(CCN(Cc3nccs3)C2)C1 (stereo not drawn)  10.83%
36. CCc1ccc(CC)c(NCC(=O)N2CCCC(NC(C)=O)C2)c1 (stereo not drawn)  8.422%
37. Cc1noc(C(C)N2CCN(CCCN3CCCC3=O)CC2)n1 (stereo not drawn)  8.407%
38. CCc1cc(C)c(C(=O)N2CCCC(c3nnn[nH]3)C2)o1 (stereo not drawn)  6.83%
39. CCCSCC(=O)N1C[C@@H]2CC[C@H](C1)N(Cc1ccccn1)C2=O  6.181%
40. O=C(c1coc(COc2cccc3cnccc23)n1)N1CCCCCC1  5.374%
41. CC(=O)Nc1nc(C(=O)NCCOc2cccc(F)c2)cs1  5.348%
42. CC(=O)N[C@@H]1CN(C(=O)c2cc3ccccc3[nH]2)C[C@H]1c1ccc(C)o1  5.04%
43. O=C(O)C(F)(F)F.O=C(c1cocn1)N1CC[C@H]2OCC[C@@]2(COc2ncccc2F)C1  4.073%
44. CNC(=O)c1cn2cc(-c3cccc(Cl)c3)n(CC=C(C)C)c(=O)c2n1  3.943%
45. O=C(O)C(F)(F)F.O=C(c1cccnc1)N1CCc2ncnc(N3CCOCC3)c2CC1  3.769%
46. O=C(Nc1cccnc1)c1noc2c1CN(S(=O)(=O)C1CC1)CC2  3.652%
47. CN(C)CC(=O)N1CCc2ncnc(-c3cncnc3)c2CC1.O=C(O)C(F)(F)F  2.289%
48. CN(C)Cc1cc(CC2(NCc3ccc(C#N)cc3)COC2)no1  1.695%
49. CCN(C)c1ncnc2c1CCN(C(=O)c1ccoc1C)CC2.O=C(O)C(F)(F)F  0.8996%
50. CCc1noc(C(C)N2CCN(CCc3ccncc3)CC2)n1 (stereo not drawn)  0.707%
51. CC(=O)NCc1noc2c1CN(Cc1cnn(C)c1)CC2  0.2145%
52. COc1cc(C)ccc1OCc1nc(C(=O)N2CCCC2)co1  0.1288%
53. O=C([C@H]1C[C@H]2OCC[C@H]2N(CC2CC2)C1)N1CCCC1  -0.02998%
54. Cc1ocnc1C(=O)N1CCN(Cc2ccccc2)[C@@H]2CS(=O)(=O)C[C@@H]21  -1.53%
55. Cc1ccc2cc(C3(O)CCN(C)CC3)ccc2n1  -2.467%
56. Cc1cnn(C2CN(CC(=O)Nc3cccnc3)C2)c1  -2.546%
57. CCNC(=O)N1CCC(NC(=O)NCCCc2cccc(F)c2)C1 (stereo not drawn)  -2.549%
58. CC(C)NC(=O)N1CCC2(CC(C(=O)NCc3cccnc3)=NO2)C1 (stereo not drawn)  -3.064%
59. CCS(=O)(=O)N1CCc2onc(COc3ccccn3)c2C1.O=C(O)C(F)(F)F  -3.121%
60. Cc1nn(C)c(C)c1C1COCCN1C(=O)NC1CC1 (stereo not drawn)  -3.324%
61. CC(C)NC(=O)C1CCC2(CCN(Cc3cnn(C)c3)CC2)CO1.O=C(O)C(F)(F)F (stereo not drawn)  -4.372%
62. COC(=O)N1CCCC(C(=O)Nc2nc(C)c(SC)s2)C1 (stereo not drawn)  -4.415%
63. COCCC(=O)NCC1Cn2nnc(-c3cccc(F)c3)c2CO1 (stereo not drawn)  -4.513%
64. Cc1cc(C(=O)NCCc2cn3nc(C)sc3n2)c(C)o1  -4.861%
65. COC[C@@]12CC[C@@H](N3CCOCC3)C[C@H]1CCN(c1ncccn1)C2  -5.007%
66. Cn1cccc(NC(=O)N2CCC(CSc3ccccc3)C2)c1=O (stereo not drawn)  -5.186%
67. CCOC(=O)c1ccc(CNC(=O)c2ccc(Cl)cn2)o1  -5.208%
68. CC1CCCCN1C(=O)c1coc(COc2cccc3cnccc23)n1 (stereo not drawn)  -5.431%
69. Cc1noc(C)c1CN(C)CC(=O)/N=c1\cc[nH]n1C(C)C1CC1 (stereo not drawn)  -5.789%
70. CN(C)c1cccc(C(=O)Nc2cnn(Cc3ccccn3)c2)c1  -6.173%
71. CCc1noc(C(C)N2CCC(N3CCCC3)CC2)n1 (stereo not drawn)  -6.719%
72. CN(Cc1ccc2c(c1)OCO2)C(=O)c1ccc(C2CCCO2)s1 (stereo not drawn)  -6.874%
73. CC(C)C(=O)N1CCCC2(CC(C(=O)NCc3cccnc3)=NO2)C1.O=C(O)C(F)(F)F (stereo not drawn)  -6.89%
74. COc1cc(C)ccc1OCc1nc(C(=O)N2CCCO2)co1  -7.138%
75. Cc1nc(CNC(C(=O)N2CCOCC2)C(C)C)no1 (stereo not drawn)  -7.712%
76. COCC(=O)N1CCC2(CC(C(=O)NCc3cccnc3)=NO2)C1 (stereo not drawn)  -9.027%
77. Cc1ccc(C(=O)N2CCc3ncnc(C)c3CC2)cn1  -9.03%
78. O=C(C1CC=CC1)N1CC[C@@H]2O[C@@H](COCC3CCOCC3)CC[C@@H]21  -9.606%
79. Cc1nn(C)c(C)c1C1COCCN1C(=O)CC(C)(C)C (stereo not drawn)  -9.995%
80. Cc1cn(CC(=O)NCC(=O)NC2CC2)c2ccccc12  -10.11%
81. CSc1ccc(OC(C)C(=O)Nc2cc(C)n[nH]2)cc1 (stereo not drawn)  -10.9%
82. CNC(=O)C1CCN(C(=O)c2coc(COc3ccc(OC)cc3)n2)C1 (stereo not drawn)  -10.95%
83. CCOc1ccc(C(C)NC(=O)N2CCC(C(N)=O)CC2)cc1OC (stereo not drawn)  -11.4%
84. COc1ccc(F)cc1C[S+]([O-])CC(=O)NCC(C)C (stereo not drawn)  -12.33%
85. Cc1ccc(=O)n(CC(=O)N(C)Cc2csc(-c3cccs3)n2)n1  -12.57%
86. CCc1nsc(N2CCn3c(nnc3-c3ccccc3)C2)n1  -13.36%
87. Cc1n[nH]c(C)c1CCc1nc(C2CC2)n[nH]1  -13.82%
88. CN(C)c1ccc(NC(=O)N2CCc3sccc3C2)cn1  -14.46%
89. CCc1nc(C)c([C@H]2CN(C)C[C@@H]2C(=O)NCc2ccccn2)[nH]1  -14.52%
90. COc1cccc2[nH]cc(CCNC(=O)N3CCOCC3C3CC3)c12 (stereo not drawn)  -14.93%
91. CS(=O)(=O)NC[C@H]1Cn2c(-c3ccc4c(c3)OCCO4)cnc2CO1  -15.67%
92. Cc1cc(=O)n(CC(=O)NCCC(C)C)c(-c2cccc(Cl)c2)n1  -16.01%
93. O=C(N[C@@H]1CCNC[C@H]1O)c1ccc(F)c(Cl)c1  -18.82%
94. COC(=O)CNC(=O)C(C)Oc1ccccc1C(F)(F)F (stereo not drawn)  -20.43%
95. COc1ccccc1OCc1cc(C(=O)N2CCCCCC2CO)n[nH]1 (stereo not drawn)  -25.79%
96. CC[C@H](CO)NC(=O)c1coc(COc2ccccc2F)n1  -31.99%
97. CO[C@H]1CN(C(C)C)C[C@@H]1NC(=O)c1cc(-c2ccccc2F)n[nH]1  -41.59%
98. CC(=O)N1CCc2[nH]nc(C(=O)N3CC=CC3)c2C1  -70.9%
